Compound activity from PubChem.
NS1 function inh: blocks influenza NS1 protein function | Potency, µM (titrated, usually from 46.1 µM), inactives show at the top dose activity, positive = more growth | 0.4% of 270,000 active | AID 2326; calls by dose curve; note: potency is the fitted concentration of half-maximal effect; actives are rising curves; nearly all actives have a fitted effect of over 50% in size
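Growth recovery, yeast-based: influenza A NS1 expressed in S. cerevisiae causes slow growth, and suppressors are detected by OD600. The parent strain without NS1 is used as positive control.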
Sm TGR block: blocks Schistosoma mansoni thioredoxin glutathione reductase; Q962Y6; purified TGR, DTNB reduction, TNB absorbance 405 nm; Potency, µM (series often up to 114 µM), inactives show at the top dose activity change, negative = inhibition, hits mostly inhibitors; 3% of 360,000 active; AID 485364; note: potency is the fitted concentration of half-maximal effect; % is set by controls: 0 for no effect and ±100 for the full control effect; nearly all actives have a fitted effect of over 60% in size
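First, TGR (20 nM dispensed) and NADPH were mixed with compound. Second, a 15 min room-temperature incubation followed. Third, further NADPH and then DTNB were added to start the reaction. Finally, TNB absorbance was monitored kinetically.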
CHX counter: affects cycloheximide protein synthesis inhibition readout, counter-screen. cell reporter, cycloheximide protein synthesis inhibition counterscreen. 12% of 300,000 active. max response, %. AID 2314; in the data active = max response mostly above about 13%, no sharp cut-off; inactive = mostly below about 14%; note: read at 38.3 µM for the half of the compounds with a filed dose; 0% is about no effect
Pf growth 48h: P. falciparum growth inhibition at 48 hours (one generation). Potency, µM (top dose mostly 28.7 µM), for inactives: top-dose activity change, negative = inhibition, hits mostly inhibitors. 5.9% of 310,000 active. AID 504832. P. falciparum luciferase growth in erythrocytes, 48 h; note: potency is the fitted concentration of half-maximal effect; % is set by controls: 0 for no effect and ±100 for the full control effect
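Compounds are pin-transferred into medium, infected erythrocytes (2% hematocrit, 0.1% parasitemia final) are added, and plates sit one parasite generation at 37 C in 5% CO2. Detection reagent is then added and luminescence measured.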
Pf growth 96h: P. falciparum growth inhibition at 96 hour, primary screen for plastid delayed-death inhibitors; 6.9% of 320,000 active; Potency, µM (doses to about 28.7 µM), without a hit: top-dose activity change, negative = inhibition, actives largely listed as inhibitors; P. falciparum luciferase reporter growth, 96 h; note: potency is the fitted concentration of half-maximal effect; % is set by controls: 0 for no effect and ±100 for the full control effect
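Luminescence readout: decreased luciferase signal marks inhibited growth of reporter-expressing P. falciparum in infected red cells (2% hematocrit, 0.05% parasitemia final), exposed to compound two generations (96 h, 37 C, 5% CO2).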
Shiga toxin inh: Shiga toxin inhibition | Vero cells, Shiga toxin protein synthesis inhibition reporter | inhibition, % at 38.7 µM | 9.2% of 290,000 active | AID 2315; in the data active = inhibition mostly above about 28%, no sharp cut-off; inactive = mostly below about 43%; note: 0% is about no effect
Active calls of the source: *; [ ] = remark or other dose. Sampled rows, rich in hits. Any-hit rate of the full collection: about 21%. Unless noted, calls come from the whole dose curve; as a rule, active = well fitted curve in the direction sought with a large enough effect; inconclusive = small, poorly fitted or top-dose-only effect, or another doubt; inactive = no such curve, though single readings can be large; an effect the other way counts as inactive or inconclusive.

`COC(=O)c1cc(S(=O)(=O)NCC2CCN(Cc3ccccc3F)CC2)c[nH]1` gave NS1 function inh -7%, Sm TGR block 10%, CHX counter -1, Pf growth 48h 15%, Pf growth 96h 27% and Shiga toxin inh -3.
`CCCCn1nc(C(=O)Nc2ccc3c(c2)OCCO3)c2ccccc2c1=O` gave Sm TGR block 8%, Pf growth 48h inconclusive and Pf growth 96h 6.6µM*.
Cc1ccccc1Cn1c(=O)n(-c2ccccc2)c(=O)c2ccc(C(=O)NCc3ccco3)cc21 was read as NS1 function inh 11%, Sm TGR block -15%, CHX counter -8, Pf growth 48h -6%, Pf growth 96h 8.3µM* and Shiga toxin inh -26.
CCC(=O)Oc1ccc(NC(=O)CSCc2ccccc2)cc1 was read as NS1 function inh -9%, Sm TGR block 9%, CHX counter 25*, Pf growth 48h 38%, Pf growth 96h 27% and Shiga toxin inh 96*.
`CCOCCCn1c(SCC(=O)Nc2ccc(C(C)C)cc2)nc2c(sc3ccccc32)c1=O` gave Sm TGR block -3%.
`CCS(=O)(=O)c1ncc(Cl)c(C(=O)NCc2ccc(OC)cc2)n1` gave Sm TGR block 10µM*.
Screening COCCCNC(=O)c1ccc([N+](=O)[O-])cc1 returned Sm TGR block -2%, CHX counter 8, Pf growth 48h 30%, Pf growth 96h 5% and Shiga toxin inh -2.
`COC(=O)c1ccc(NC(=S)NC(=O)c2cccnc2)cc1` gave NS1 function inh 8%, Sm TGR block inconclusive, CHX counter -2, Pf growth 48h 32%, Pf growth 96h 52% and Shiga toxin inh 10.
CCOC(=O)c1c(N)sc2c1CCC1C(=O)N(C3CCCCC3)C(=O)C21 (stereo not drawn) was read as NS1 function inh -3%, Sm TGR block 3%, CHX counter 32*, Pf growth 48h 13µM*, Pf growth 96h 15µM* and Shiga toxin inh 49.
Screening CC(C)CN1C(=O)c2ccc(NC(=O)c3ccco3)cc2C1=O returned NS1 function inh -35%, Sm TGR block 15%, CHX counter 49*, Pf growth 48h -8%, Pf growth 96h inconclusive and Shiga toxin inh 61*.
Screening CCCCNC(=O)c1cc2c(=O)n3cccc(C)c3nc2n(Cc2ccncc2)c1=N returned NS1 function inh -1%, Sm TGR block -12%, CHX counter -2, Pf growth 48h 5.2µM*, Pf growth 96h -25% and Shiga toxin inh 11.
Screening Cc1cccc(OCCn2c(CCCO)nc3ccccc32)c1 returned NS1 function inh -15%, Sm TGR block 3%, CHX counter -4, Pf growth 48h 15µM*, Pf growth 96h inconclusive and Shiga toxin inh -2.
For CN(CCCN1CCCCC1)C(=O)CCc1nnc(C2CCCCC2)o1 the results were NS1 function inh -3%, Sm TGR block 11%, CHX counter -3, Pf growth 48h 1%, Pf growth 96h -10% and Shiga toxin inh 9.
Screening COc1cccc(C(=O)NCCS(=O)(=O)NCc2ccccn2)c1 returned Sm TGR block 6%, Pf growth 48h 15% and Pf growth 96h 23%.
`Oc1c(Br)cc2oc3c(c2c1CNCc1ccccc1)CCCC3` gave NS1 function inh 0%, Sm TGR block inconclusive, CHX counter -6, Pf growth 96h 0.29µM* and Shiga toxin inh -11.
`COc1ccc(NC(=O)c2sc3nc[nH]c(=O)c3c2C)cc1Cl` gave Sm TGR block 2%.
Cc1ccc(OCC(=O)N/N=C\c2cccs2)c([N+](=O)[O-])c1 was read as NS1 function inh -2%, Sm TGR block -3%, CHX counter 39*, Pf growth 48h 0%, Pf growth 96h 27% and Shiga toxin inh 37*.
CCOc1cc(C(=S)N2CCOCC2)ccc1OC was read as NS1 function inh 0%, Sm TGR block 0%, CHX counter -2, Pf growth 48h 13% and Shiga toxin inh -13.
For COc1ccc(CCn2cc3c(c2-c2ccccc2Br)c(=O)n(C)c(=O)n3C)cc1OC the results were Sm TGR block -17%.
Screening COc1ccc(Cn2c(=O)n(-c3ccc(OC)cc3)c(=O)c3c2c2cc(OC)ccc2n3C)cc1 returned Sm TGR block 5%.
